# Where “and” joins values, the source holds several entries; their conditions need not be identical. Equal values may be shown once. Hit rate of the full screen: of about 5,500 compounds, about 2,000 (36%) were called active. Inconclusive results (about 18%) are left out. Some of the results follow. Values without a mark were called inactive. No stated cut-off is given here; in the data, active means normalized growth mostly below about 0.91 (no sharp cut-off); inconclusive means no clear call, values can overlap the other calls; inactive means mostly above about 0.92.
# Experiment: chemical genetic growth profiling, strain panel (AID 1159580);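 further: tested at 20 µM; growth read once vehicle control cultures reached saturation at 30 °C; 1 = growth at the plate median or of vehicle wells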
# Details: S. cerevisiae deletion strains, growth OD
smiles,measurement,setting,value
COc1ccc([C@@H](C)C(=O)c2ccc(O)cc2O)cc1,normalized growth,"locus YAL021C, strain ccr4, stronger effect = lower value",0.987
same,normalized growth,"locus YAL026C, strain drs2, stronger effect = lower value",0.969
same,normalized growth,"locus YAL030W, strain snc1, stronger effect = lower value",0.983
same,normalized growth,"locus YBL061C, strain skt5, stronger effect = lower value",0.976
same,normalized growth,"locus YBR009C, strain hhf1, stronger effect = lower value",0.962
same,normalized growth,"locus YBR021W, strain FUR4, stronger effect = lower value",0.996
same,normalized growth,"locus YBR023C, strain chs3, stronger effect = lower value",0.974
same,normalized growth,"locus YBR171W, strain sec66, stronger effect = lower value",0.95
same,normalized growth,"locus YBR229C, strain ROT2, stronger effect = lower value",0.982
same,normalized growth,"locus YBR231C, strain swc5, stronger effect = lower value",0.983
same,normalized growth,"locus YBR279W, strain paf1, stronger effect = lower value",0.978
same,normalized growth,"locus YCL011C, strain gbp2, stronger effect = lower value",0.987
same,normalized growth,"locus YCL016C, strain dcc1, stronger effect = lower value",0.985
same,normalized growth,"locus YCL029C, strain bik1, stronger effect = lower value",0.96
same,normalized growth,"locus YCL061C, strain MRC1, stronger effect = lower value",0.994
same,normalized growth,"locus YCL069W, strain vba3, stronger effect = lower value",0.955
same,normalized growth,"locus YCR088W, strain abp1, stronger effect = lower value",0.967
same,normalized growth,"locus YDL005C, strain med2, stronger effect = lower value",0.969
same,normalized growth,"locus YDL035C, strain GPR1, stronger effect = lower value",0.98
same,normalized growth,"locus YDL040C, strain nat1, stronger effect = lower value",0.97
same,normalized growth,"locus YDL074C, strain BRE1, stronger effect = lower value",0.927
same,normalized growth,"locus YDL101C, strain DUN1, stronger effect = lower value",0.955
same,normalized growth,"locus YDL185W, strain tfp1, stronger effect = lower value",0.959
same,normalized growth,"locus YDL192W, strain arf1, stronger effect = lower value",0.931
same,normalized growth,"locus YDR001C, strain nth1, stronger effect = lower value",0.979
same,normalized growth,"locus YDR069C, strain doa4, stronger effect = lower value",0.965
same,normalized growth,"locus YDR101C, strain arx1, stronger effect = lower value",0.961
same,normalized growth,"locus YDR137W, strain rgp1, stronger effect = lower value",0.797 (active)
same,normalized growth,"locus YDR159W, strain sac3, stronger effect = lower value",0.969
same,normalized growth,"locus YDR162C, strain NBP2, stronger effect = lower value",0.937
same,normalized growth,"locus YDR195W, strain ref2",1.11
same,normalized growth,"locus YDR297W, strain sur2, stronger effect = lower value",0.994
same,normalized growth,"locus YDR318W, strain mcm21, stronger effect = lower value",0.93
same,normalized growth,"locus YDR334W, strain swr1, stronger effect = lower value",0.957
same,normalized growth,"locus YDR335W, strain msn5, stronger effect = lower value",0.968
same,normalized growth,"locus YDR388W, stronger effect = lower value",0.969
same,normalized growth,"locus YDR392W, strain spt3, stronger effect = lower value",0.749
same,normalized growth,"locus YDR502C, strain sam2, stronger effect = lower value",0.931
same,normalized growth,"locus YEL003W, strain gim4, stronger effect = lower value",0.962
same,normalized growth,"locus YEL037C, strain rad23, stronger effect = lower value",0.966
same,normalized growth,"locus YEL061C, strain CIN8 (second series), stronger effect = lower value",0.957
same,normalized growth,"locus YER015W, strain faa2, stronger effect = lower value",0.986
same,normalized growth,"locus YER016W, strain bim1, stronger effect = lower value",0.973
same,normalized growth,"locus YER110C, stronger effect = lower value",0.969
same,normalized growth,"locus YER111C, strain swi4, stronger effect = lower value",0.965
same,normalized growth,"locus YER155C, strain BEM2 (second series), stronger effect = lower value",0.952
same,normalized growth,"locus YER155C, strain BEM2, stronger effect = lower value",0.971
same,normalized growth,"locus YER167W, strain BCK2, stronger effect = lower value",0.973
same,normalized growth,"locus YFR010W, strain ubp6, stronger effect = lower value",0.979
same,normalized growth,"locus YGL078C, strain dbp3, stronger effect = lower value",0.981
same,normalized growth,"locus YGL086W, strain mad1, stronger effect = lower value",0.921 (active)
same,normalized growth,"locus YGL167C, strain pmr1, stronger effect = lower value",0.96
same,normalized growth,"locus YGL173C, strain kem1, stronger effect = lower value",0.959
same,normalized growth,"locus YGL227W, strain vid30, stronger effect = lower value",0.983
same,normalized growth,"locus YGL240W, strain doc1, stronger effect = lower value",0.991
same,normalized growth,"locus YGL248W, strain PDE1, stronger effect = lower value",0.939
same,normalized growth,"locus YGL253W, strain hxk2, stronger effect = lower value",0.976
same,normalized growth,"locus YGR135W, strain pre9, stronger effect = lower value",0.948
same,normalized growth,"locus YGR252W, strain gcn5, stronger effect = lower value",0.92
same,normalized growth,"locus YHR013C, strain ard1, stronger effect = lower value",0.944
same,normalized growth,"locus YHR027C, strain rpn1, stronger effect = lower value",0.964
same,normalized growth,"locus YHR030C, strain SLT2, stronger effect = lower value",0.991 and 0.996
same,normalized growth,"locus YHR079C, strain IRE1 (second series), stronger effect = lower value",0.971
same,normalized growth,"locus YHR079C, strain IRE1, stronger effect = lower value",0.978
same,normalized growth,"locus YHR094C, strain hxt1, stronger effect = lower value",0.977
same,normalized growth,"locus YHR129C, strain ARP1, stronger effect = lower value",0.959
same,normalized growth,"locus YHR142W, strain chs7, stronger effect = lower value",0.929
same,normalized growth,"locus YHR200W, strain rpn10, stronger effect = lower value",0.982
same,normalized growth,"locus YIL066C, strain RNR3, stronger effect = lower value",0.961
same,normalized growth,"locus YIL073C, strain SPO22, stronger effect = lower value",0.955
same,normalized growth,"locus YIL125W, strain kgd1, stronger effect = lower value",0.98
same,normalized growth,"locus YIR030C, strain dcg1, stronger effect = lower value",0.973
same,normalized growth,"locus YJL092W, strain hpr5, stronger effect = lower value",0.978
same,normalized growth,"locus YJL095W, strain BCK1 (second series), stronger effect = lower value",0.987
same,normalized growth,"locus YJL095W, strain BCK1, stronger effect = lower value",0.864 and 0.977
same,normalized growth,"locus YJL115W, strain asf1, stronger effect = lower value",0.98
same,normalized growth,"locus YJL129C, strain trk1, stronger effect = lower value",0.878
same,normalized growth,"locus YJL134W, strain LCB3, stronger effect = lower value",0.989
same,normalized growth,"locus YJL154C, strain vps35, stronger effect = lower value",0.955
same,normalized growth,"locus YJL164C, strain tpk1, stronger effect = lower value",0.965
same,normalized growth,"locus YJL166W, strain qcr8, stronger effect = lower value",0.965
same,normalized growth,"locus YJL168C, strain set2, stronger effect = lower value",0.97
same,normalized growth,"locus YJL187C, strain SWE1 (second series), stronger effect = lower value",0.953
same,normalized growth,"locus YJL187C, strain SWE1, stronger effect = lower value",0.97
same,normalized growth,"locus YJR043C, strain POL32, stronger effect = lower value",1.03
same,normalized growth,"locus YJR066W, strain TOR1, stronger effect = lower value",0.873
same,normalized growth,"locus YKL009W, strain mrt4, stronger effect = lower value",0.963
same,normalized growth,"locus YKL068W, stronger effect = lower value",0.974
same,normalized growth,"locus YKL085W, strain MDH1 (second series), stronger effect = lower value",0.97
same,normalized growth,"locus YKL085W, strain MDH1, stronger effect = lower value",0.97
same,normalized growth,"locus YKL160W, strain elf1, stronger effect = lower value",0.975
same,normalized growth,"locus YKR001C, strain vps1, stronger effect = lower value",0.798 (active)
same,normalized growth,"locus YKR026C, strain gcn3, stronger effect = lower value",0.97
same,normalized growth,"locus YKR091W, strain srl3, stronger effect = lower value",0.981
same,normalized growth,"locus YLL001W, strain dnm1, stronger effect = lower value",0.966
same,normalized growth,"locus YLL026W, stronger effect = lower value",0.988
same,normalized growth,"locus YLL041C, strain sdh2, stronger effect = lower value",0.953
same,normalized growth,"locus YLR027C, strain aat2, stronger effect = lower value",0.991
same,normalized growth,"locus YLR039C, strain RIC1, stronger effect = lower value",1.57 [resistant] (active)
same,normalized growth,"locus YLR058C, strain SHM2, stronger effect = lower value",0.977
same,normalized growth,"locus YLR102C, strain apc9, stronger effect = lower value",0.969
same,normalized growth,"locus YLR113W, strain HOG1, stronger effect = lower value",1.01
same,normalized growth,"locus YLR221C, strain rsa3, stronger effect = lower value",0.971
same,normalized growth,"locus YLR258W, strain gsy2, stronger effect = lower value",0.954
same,normalized growth,"locus YLR262C, strain YPT6 (second series), stronger effect = lower value",0.788 (active)
same,normalized growth,"locus YLR262C, strain YPT6, stronger effect = lower value",0.738
same,normalized growth,"locus YLR268W, strain sec22, stronger effect = lower value",0.968
same,normalized growth,"locus YLR320W, strain mms22, stronger effect = lower value",0.895
same,normalized growth,"locus YLR330W, strain CHS5, stronger effect = lower value",0.888 (active)
same,normalized growth,"locus YLR342W, strain FKS1, stronger effect = lower value",0.96
same,normalized growth,"locus YLR357W, strain rsc2, stronger effect = lower value",1.03
same,normalized growth,"locus YLR370C, strain arc18, stronger effect = lower value",0.974
same,normalized growth,"locus YLR371W, strain rom2, stronger effect = lower value",0.921
same,normalized growth,"locus YLR384C, strain iki3, stronger effect = lower value",0.982
same,normalized growth,"locus YLR418C, strain cdc73, stronger effect = lower value",0.796 (active)
same,normalized growth,"locus YML016C, strain PPZ1, stronger effect = lower value",0.981
same,normalized growth,"locus YML032C, strain rad52, stronger effect = lower value",0.919
same,normalized growth,"locus YML120C, strain ndi1, stronger effect = lower value",0.976
same,normalized growth,"locus YML124C, strain tub3, stronger effect = lower value",0.968
same,normalized growth,"locus YMR058W, strain fet3, stronger effect = lower value",0.979
same,normalized growth,"locus YMR078C, strain ctf18, stronger effect = lower value",0.955
same,normalized growth,"locus YMR125W, strain sto1, stronger effect = lower value",0.961
same,normalized growth,"locus YMR129W, stronger effect = lower value",0.983
same,normalized growth,"locus YMR205C, strain PFK2, stronger effect = lower value",0.914
same,normalized growth,"locus YMR223W, strain ubp8, stronger effect = lower value",0.944
same,normalized growth,"locus YMR231W, strain pep5, stronger effect = lower value",0.972
same,normalized growth,"locus YMR307W, strain GAS1, stronger effect = lower value",0.692
same,normalized growth,"locus YNL067W, strain RPL9B, stronger effect = lower value",0.967
same,normalized growth,"locus YNL071W, strain lat1, stronger effect = lower value",0.948
same,normalized growth,"locus YNL153C, strain GIM3, stronger effect = lower value",0.953
same,normalized growth,"locus YNL183C, strain NPR1, stronger effect = lower value",0.915
same,normalized growth,"locus YNL209W, strain ssb2, stronger effect = lower value",0.975
same,normalized growth,"locus YNL233W, strain BNI4, stronger effect = lower value",0.934
same,normalized growth,"locus YNL248C, strain rpa49, stronger effect = lower value",0.976
same,normalized growth,"locus YNL250W, strain rad50, stronger effect = lower value",1.01
same,normalized growth,"locus YNL271C, strain bni1, stronger effect = lower value",0.975
same,normalized growth,"locus YNL298W, strain CLA4, stronger effect = lower value",0.945
same,normalized growth,"locus YNL307C, strain MCK1, stronger effect = lower value",0.761 (active)
same,normalized growth,"locus YNL322C, strain KRE1 (second series), stronger effect = lower value",0.986
same,normalized growth,"locus YNR049C, strain mso1, stronger effect = lower value",0.963
same,normalized growth,"locus YNR052C, strain pop2, stronger effect = lower value",0.943
same,normalized growth,"locus YOL012C, strain htz1",1.31
same,normalized growth,"locus YOL147C, strain pex11, stronger effect = lower value",0.931 (active)
same,normalized growth,"locus YOR001W, strain rrp6, stronger effect = lower value",0.953
same,normalized growth,"locus YOR061W, strain CKA2, stronger effect = lower value",0.999
same,normalized growth,"locus YOR069W, strain VPS5, stronger effect = lower value",0.974
same,normalized growth,"locus YOR070C, strain gyp1, stronger effect = lower value",0.987
same,normalized growth,"locus YOR080W, strain dia2, stronger effect = lower value",0.975
same,normalized growth,"locus YOR083W, strain WHI5, stronger effect = lower value",0.973
same,normalized growth,"locus YOR106W, strain vam3, stronger effect = lower value",0.97
same,normalized growth,"locus YOR136W, strain idh2, stronger effect = lower value",0.967
same,normalized growth,"locus YOR144C, strain elg1, stronger effect = lower value",0.961
same,normalized growth,"locus YOR184W, strain ser1, stronger effect = lower value",0.866 (active)
same,normalized growth,"locus YOR231W, strain MKK1, stronger effect = lower value",0.953
same,normalized growth,"locus YOR265W, strain rbl2, stronger effect = lower value",0.969
same,normalized growth,"locus YOR270C, strain vph1, stronger effect = lower value",0.737 (active)
same,normalized growth,"locus YOR290C, strain snf2, stronger effect = lower value",0.982
same,normalized growth,"locus YOR316C, strain cot1, stronger effect = lower value",0.979
same,normalized growth,"locus YPL051W, strain arl3, stronger effect = lower value",0.975
same,normalized growth,"locus YPL078C, strain atp4, stronger effect = lower value",0.958
same,normalized growth,"locus YPL106C, strain sse1, stronger effect = lower value",1.02
same,normalized growth,"locus YPL240C, strain hsp82, stronger effect = lower value",0.965
same,normalized growth,"locus YPL241C, strain CIN2, stronger effect = lower value",0.971
same,normalized growth,"locus YPL256C, strain CLN2, stronger effect = lower value",0.969
same,normalized growth,"locus YPR119W, strain clb2, stronger effect = lower value",0.966
same,normalized growth,"locus YPR141C, strain kar3, stronger effect = lower value",0.98
same,normalized growth,"locus YPR163C, strain tif3, stronger effect = lower value",0.86 (active)
same,normalized growth,"locus YPR167C, strain met16, stronger effect = lower value",0.965
same,normalized growth,"strain wtn01, stronger effect = lower value",0.94

# — PubChem BioAssay AID1159580 (chemical genetic matrix, 2015)
